In paper PMC5515408, “Sequence-specific DNA binding by MYC/MAX to low-affinity non-E-box motifs”:
In all, about 5,000 sequences were measured (“log2 normalized fluorescence”: median about 0.089, highest 2% from about 0.81 on). Many of the other results were omitted from the sample, so the highest values are more common in it than they were.

Each sequence was assayed against MYC (p64);MAX (p21), in MYC:MAX (human;human, UniProt P01106-1;P61244-2 1-439;1-151, |) (assay: protein-binding microarray (anti-MAX antibody); PBM: 15 mM Tris-HCl pH 7.5, 100 mM KCl, 0.075% NP40, 7.5 mM beta-mercaptoethanol, 375 ng/ul BSA, 8 ng/ul poly(dA-dT):(dA-dT), 550 ng complex, 60 min, room tempe; high values mean tight binding). Conditions: protein: recombinant;recombinant; tags: 6xHis;6xHis; copies: 1;1; label: 3' end of printed strand (linker) attached to glass slide; dsDNA, one strand shown.
Chain of MYC (p64);MAX (p21), in MYC:MAX (P01106 16-454, chain 1 of 2): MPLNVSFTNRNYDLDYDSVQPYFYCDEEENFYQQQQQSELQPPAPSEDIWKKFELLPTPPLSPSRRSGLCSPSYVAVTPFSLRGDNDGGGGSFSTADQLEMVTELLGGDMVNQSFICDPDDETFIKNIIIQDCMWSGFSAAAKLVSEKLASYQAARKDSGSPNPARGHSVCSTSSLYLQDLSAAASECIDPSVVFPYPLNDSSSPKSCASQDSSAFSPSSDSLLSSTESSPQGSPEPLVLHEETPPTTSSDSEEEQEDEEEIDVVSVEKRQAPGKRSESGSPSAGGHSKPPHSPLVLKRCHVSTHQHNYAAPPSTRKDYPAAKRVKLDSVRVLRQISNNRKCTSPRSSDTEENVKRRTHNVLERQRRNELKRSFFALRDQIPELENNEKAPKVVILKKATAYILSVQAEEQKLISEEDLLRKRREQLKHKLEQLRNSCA
Chain of MYC (p64);MAX (p21), in MYC:MAX (P61244 other isoform, or with tags, fused parts or gaps |, chain 2 of 2): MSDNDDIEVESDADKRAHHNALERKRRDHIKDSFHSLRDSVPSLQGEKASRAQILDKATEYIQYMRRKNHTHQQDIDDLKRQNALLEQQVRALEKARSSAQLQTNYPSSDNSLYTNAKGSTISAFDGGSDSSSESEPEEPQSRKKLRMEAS
How it was run: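 Recombinant His-tagged human MYC:MAX or MAX:MAX dimers (550 ng, expressed in E. coli) were incubated for 60 min at room temperature in Tris-KCl buffer, pH 7.5, with NP40, BSA and poly(dA-dT) competitor. The custom Agilent glass array held ~5000 unique 12-nt sequences, each spotted in triplicate and made double-stranded by primer extension. Bound protein was detected with anti-MAX and secondary antibodies and scanned at 543 nm. Binding is reported as log2 normalized fluorescence.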
In the case of “CCGGCTGATAAGGTGTATTAATAGCTAAGATTACTATATCGACG”, the binding signal is reported as 0.0319 log2 normalized fluorescence. With “CCGGCTGAACTCGCGTATTAATAGCTAAGATTACTATATCGACG” the binding signal was 0.276 log2 normalized fluorescence. In the case of “CCGGCTGACACGTGTACTTAATAGCTAAGATTACTATATCGACG”, the binding signal is reported as 0.823 log2 normalized fluorescence. For “CCGGCTGATATGACGTATTAATAGCTAAGATTACTATATCGACG”, the binding signal was 0.0181 log2 normalized fluorescence. “CCGGCTGAACACGTGTATTAATAGCTAAGATTACTATATCGACG” was tested, and the binding signal was 0.823 log2 normalized fluorescence. In the case of “CCGGCGGACACGTGCTATTAATAGCTAAGATTACTATATCGACG”, the binding signal is reported as 0.839 log2 normalized fluorescence. With “CCGGCTGAGCTCCCGTATTAATAGCTAAGATTACTATATCGACG” the binding signal was 0.0359 log2 normalized fluorescence. “CCGGCTGAAAGAGAGTATTAATAGCTAAGATTACTATATCGACG” was tested, and the binding signal was -0.0282 log2 normalized fluorescence. For “CCGGCTGATTACGAGTATTAATAGCTAAGATTACTATATCGACG”, the binding signal was 0.0125 log2 normalized fluorescence. “CCGGCTGACACGTGGTATTAATAGCTAAGATTACTATATCGACG” was tested, and the binding signal was 0.825 log2 normalized fluorescence. For “CCGGCTGACACTTAGTATTAATAGCTAAGATTACTATATCGACG”, the binding signal was 0.231 log2 normalized fluorescence. With “CCGGCTGACACGTGGGTTTAATAGCTAAGATTACTATATCGACG” the binding signal was 0.725 log2 normalized fluorescence. “CCGGCTCAGACGTGGTATTAATAGCTAAGATTACTATATCGACG” was tested, and the binding signal was 0.391 log2 normalized fluorescence. With “CCGGCTGATGTTCTGTATTAATAGCTAAGATTACTATATCGACG” the binding signal was 0.261 log2 normalized fluorescence. “CCGGCTGAATCTTGGTATTAATAGCTAAGATTACTATATCGACG” was tested, and the binding signal was -0.0321 log2 normalized fluorescence. In the case of “CCGGCTGAAAGGCCGTATTAATAGCTAAGATTACTATATCGACG”, the binding signal is reported as 0.17 log2 normalized fluorescence. With “CCGGCTGACACGTGGAGTTAATAGCTAAGATTACTATATCGACG” the binding signal was 0.923 log2 normalized fluorescence. For “CCGGCTAACACGCGGTCTTAATAGCTAAGATTACTATATCGACG”, the binding signal was 0.739 log2 normalized fluorescence. With “CCGGCTGGCACGTGGTTTTAATAGCTAAGATTACTATATCGACG” the binding signal was 0.67 log2 normalized fluorescence. For “CCGGCCGACACGTGCTATTAATAGCTAAGATTACTATATCGACG”, the binding signal was 0.722 log2 normalized fluorescence. For “CCGGCTGGCACGCGGTCTTAATAGCTAAGATTACTATATCGACG”, the binding signal was 0.784 log2 normalized fluorescence. In the case of “CCGGCTGAAGTTCAGTATTAATAGCTAAGATTACTATATCGACG”, the binding signal is reported as 0.0781 log2 normalized fluorescence. In the case of “CCGGCGGCCACGTGGTATTAATAGCTAAGATTACTATATCGACG”, the binding signal is reported as 0.783 log2 normalized fluorescence. In the case of “CCGGCCTACACGTGGTATTAATAGCTAAGATTACTATATCGACG”, the binding signal is reported as 0.805 log2 normalized fluorescence. For “CCGGCGTATACGTGGTATTAATAGCTAAGATTACTATATCGACG”, the binding signal was 0.202 log2 normalized fluorescence. In the case of “CCGGCTTACATGTGGTATTAATAGCTAAGATTACTATATCGACG”, the binding signal is reported as 0.625 log2 normalized fluorescence. “CCGGCTGACACGCATTATTAATAGCTAAGATTACTATATCGACG” was tested, and the binding signal was 0.524 log2 normalized fluorescence. For “CCGGCTGACCTCTGGTATTAATAGCTAAGATTACTATATCGACG”, the binding signal was -0.0273 log2 normalized fluorescence. For “CCGGCTGACCTATGGTATTAATAGCTAAGATTACTATATCGACG”, the binding signal was 0.108 log2 normalized fluorescence. For “CCGGCATACACTTGGTATTAATAGCTAAGATTACTATATCGACG”, the binding signal was 0.425 log2 normalized fluorescence. “CCGGCTGAACCTACGTATTAATAGCTAAGATTACTATATCGACG” was tested, and the binding signal was 0.131 log2 normalized fluorescence. In the case of “CCGGCGTCCACGTGGTATTAATAGCTAAGATTACTATATCGACG”, the binding signal is reported as 0.808 log2 normalized fluorescence. “CCGGCGAACACGTGGTATTAATAGCTAAGATTACTATATCGACG” was tested, and the binding signal was 0.76 log2 normalized fluorescence. For “CCGGCTGAGGCTATGTATTAATAGCTAAGATTACTATATCGACG”, the binding signal was -0.0462 log2 normalized fluorescence. For “CCGGCTTAGACGTGGTATTAATAGCTAAGATTACTATATCGACG”, the binding signal was 0.235 log2 normalized fluorescence. For “CCGGCTGAAGGGCAGTATTAATAGCTAAGATTACTATATCGACG”, the binding signal was -0.0227 log2 normalized fluorescence. With “CCGGCTGACTCGTGGCATTAATAGCTAAGATTACTATATCGACG” the binding signal was 0.584 log2 normalized fluorescence. In the case of “CCGGCTGACACGTGGGGTTAATAGCTAAGATTACTATATCGACG”, the binding signal is reported as 1 log2 normalized fluorescence. For “CCGGCCGACACGCGGTATTAATAGCTAAGATTACTATATCGACG”, the binding signal was 0.697 log2 normalized fluorescence. For “CCGGCTGGCACGTGGGATTAATAGCTAAGATTACTATATCGACG”, the binding signal was 0.708 log2 normalized fluorescence. With “CCGGCTGAGTGTGAGTATTAATAGCTAAGATTACTATATCGACG” the binding signal was 0.101 log2 normalized fluorescence. In the case of “CCGGCTGATCCGCTGTATTAATAGCTAAGATTACTATATCGACG”, the binding signal is reported as -0.0182 log2 normalized fluorescence. For “CCGGCTGATGCGCAGTATTAATAGCTAAGATTACTATATCGACG”, the binding signal was 0.0262 log2 normalized fluorescence. In the case of “CCGGCTCACACGTGTTATTAATAGCTAAGATTACTATATCGACG”, the binding signal is reported as 0.827 log2 normalized fluorescence. In the case of “CCGGCTGACACGTGGACTTAATAGCTAAGATTACTATATCGACG”, the binding signal is reported as 0.734 log2 normalized fluorescence. For “CCGGCTGAAACTGAGTATTAATAGCTAAGATTACTATATCGACG”, the binding signal was 0.00205 log2 normalized fluorescence. In the case of “CCGGCTGACACGTGAACTTAATAGCTAAGATTACTATATCGACG”, the binding signal is reported as 0.796 log2 normalized fluorescence. In the case of “CCGGCTAACACGTGCTTTTAATAGCTAAGATTACTATATCGACG”, the binding signal is reported as 0.969 log2 normalized fluorescence. “CCGGCTAACACGCGGTATTAATAGCTAAGATTACTATATCGACG” was tested, and the binding signal was 0.819 log2 normalized fluorescence. For “CCGGCTGACACGTAGTTTTAATAGCTAAGATTACTATATCGACG”, the binding signal was 0.406 log2 normalized fluorescence. In the case of “CCGGCAAACACGTGGTATTAATAGCTAAGATTACTATATCGACG”, the binding signal is reported as 1.02 log2 normalized fluorescence. In the case of “CCGGCTGACACGTGTGCTTAATAGCTAAGATTACTATATCGACG”, the binding signal is reported as 0.818 log2 normalized fluorescence. “CCGGCTGAACAAGGGTATTAATAGCTAAGATTACTATATCGACG” was tested, and the binding signal was 0.093 log2 normalized fluorescence.
